Structures are written as SMILES. The panel holds about 83,000 compounds, 20% with a hit somewhere; the sample as a whole holds those more often.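 Step 1: grow cells in 96-well plates. Step 2: add test compound at a single concentration. Step 3: incubate 48 h. Step 4: record percent growth.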 A number with no mark means an inactive call. The source made the active and inactive calls. Rule for the calls: active = growth percent below 10; inactive = the rest.

From PubChem BioAssay (NCI) come the findings set out here.

Test systems include SR leukemia; RPMI-8226 leukemia; OVCAR-8 ovarian; OVCAR-5 ovarian; OVCAR-4 ovarian; SK-OV-3 ovarian; IGROV1 ovarian; OVCAR-3 ovarian; HS 578T breast; NCI/ADR-RES ovarian; T-47D breast; BT-549 breast; MDA-MB-435 melanoma; SW-620 colon; MCF7 breast; HCT-116 colon; HCC-2998 colon; KM12 colon.
Holding throughout (assay): NCI-60 one-dose screen, 48 h (100 = growth as untreated, 0 = no growth, -100 = all killed)
Conditions in all cases: 10 µM unless noted

As to `O=C(Cn1cc(CSc2nc3ccccc3o2)nn1)Nc1ccc([N+](=O)[O-])cc1`, the growth is 101% in the assay on SR leukemia; 97.3% in the assay on RPMI-8226 leukemia; 107% in the assay on OVCAR-8 ovarian; 100% in the assay with OVCAR-5 ovarian; 96.9% in the assay on OVCAR-4 ovarian; 76.6% with SK-OV-3 ovarian. Moreover, the growth in the assay with IGROV1 ovarian is 91.6%; with OVCAR-3 ovarian, 103%; in the assay on HS 578T breast it was 95.3%; in the assay on NCI/ADR-RES ovarian, 97.4%; in the assay on T-47D breast, 87.9%; with BT-549 breast, 96.7%. Moreover, the growth with MDA-MB-435 melanoma is 99.1%; in the assay with SW-620 colon, 102%; in the assay on MCF7 breast, 96.8%; with HCT-116 colon, 97.6%; in the assay with HCC-2998 colon, 110%; with KM12 colon it was 94.8%.

For the molecule `COc1ccc(-c2cc(-c3ccc(Cl)cc3)c(C#N)c(=O)n2CCCCC(=O)NO)cc1`, the growth is 40.3% with SR leukemia; 34% in the assay on RPMI-8226 leukemia; 53.9% in the assay with OVCAR-8 ovarian; 63.9% in the assay with OVCAR-5 ovarian; 74.9% in the assay on OVCAR-4 ovarian; 89.3% in the assay on SK-OV-3 ovarian. Moreover, the growth with IGROV1 ovarian is 69%; in the assay with OVCAR-3 ovarian, 75%; with HS 578T breast, 87.8%; in the assay on NCI/ADR-RES ovarian it was 10.8%; in the assay on T-47D breast it was 83.2%; in the assay with BT-549 breast, 59.8%. Further, the growth in the assay with MDA-MB-435 melanoma was 91.1%; in the assay with SW-620 colon, 80%; in the assay with MCF7 breast, 76.7%; in the assay with HCT-116 colon, 62.7%; in the assay on HCC-2998 colon it was 84.3%; with KM12 colon, 86.9%.

In the case of `CCCCCC(C)(O)C(C(=O)O)c1ccccc1` (centres undefined), the growth is 102% in the assay on SR leukemia; 101% in the assay with RPMI-8226 leukemia; 101% in the assay with OVCAR-8 ovarian; 96.1% with OVCAR-5 ovarian; 102% in the assay with OVCAR-4 ovarian; 101% in the assay with SK-OV-3 ovarian. In addition, the growth is 102% with IGROV1 ovarian; 119% with OVCAR-3 ovarian; 107% in the assay with HS 578T breast; 112% in the assay on NCI/ADR-RES ovarian; 106% with T-47D breast; 101% with BT-549 breast. Also, the growth in the assay with MDA-MB-435 melanoma is 107%; in the assay with SW-620 colon, 102%; in the assay with MCF7 breast, 98.1%; in the assay with HCT-116 colon, 99.2%; in the assay on HCC-2998 colon it was 108%; in the assay on KM12 colon, 104%.

With `O=C(Nc1cccc(Cn2c(=O)[nH]c3ccc(Oc4ncccn4)cc3c2=O)c1)c1cccc(Cl)c1`, the growth in the assay with SR leukemia was 35.9%; with RPMI-8226 leukemia, 35.1%; in the assay with OVCAR-8 ovarian it was 58.4%; in the assay with OVCAR-5 ovarian it was 86.2%; in the assay with OVCAR-4 ovarian, 30.5%; with SK-OV-3 ovarian, 82.5%. The growth in the assay with IGROV1 ovarian was 62.4%; in the assay with OVCAR-3 ovarian, 67.6%; with HS 578T breast, 73.7%; in the assay on NCI/ADR-RES ovarian, 77.5%; in the assay on T-47D breast, 20.6%; with BT-549 breast it was 43.8%. Also, the growth in the assay on MDA-MB-435 melanoma is 42.5%; in the assay with SW-620 colon, 83.3%; in the assay with MCF7 breast, 40.2%; in the assay with HCT-116 colon it was 52.6%; with HCC-2998 colon, 84.6%; in the assay on KM12 colon, 55%.

As to `Nc1cc(-c2ccc(Cl)cc2)nn1-c1nc(-c2ccc(Br)cc2)cs1`, the growth in the assay with SR leukemia is 91.3%; with RPMI-8226 leukemia it was 100%; in the assay with OVCAR-8 ovarian, 103%; in the assay with OVCAR-5 ovarian it was 93.7%; in the assay on OVCAR-4 ovarian it was 103%; in the assay on SK-OV-3 ovarian, 92.4%. Further, the growth in the assay with IGROV1 ovarian was 99.9%; in the assay with OVCAR-3 ovarian it was 106%; in the assay on HS 578T breast, 98%; in the assay with NCI/ADR-RES ovarian it was 105%; with T-47D breast, 98.2%; in the assay on BT-549 breast, 100%. For the same molecule, the growth is 99.7% in the assay with MDA-MB-435 melanoma; 106% in the assay with SW-620 colon; 89.8% in the assay on MCF7 breast; 94.4% with HCT-116 colon; 101% in the assay on HCC-2998 colon; 104% in the assay on KM12 colon.

Turning to `N#Cc1nn(-c2ccccn2)c(N)c1C#N`, the growth in the assay with SR leukemia is 86.2%; in the assay with RPMI-8226 leukemia, 110%; in the assay with OVCAR-8 ovarian, 106%; in the assay with OVCAR-5 ovarian, 97.5%; in the assay with OVCAR-4 ovarian, 105%; in the assay with SK-OV-3 ovarian it was 91.5%. In addition, the growth in the assay on IGROV1 ovarian is 108%; with OVCAR-3 ovarian, 114%; in the assay on HS 578T breast it was 105%; in the assay on NCI/ADR-RES ovarian, 104%; in the assay on T-47D breast, 84.1%; with BT-549 breast, 98.3%. Moreover, the growth with MDA-MB-435 melanoma was 101%; in the assay with SW-620 colon it was 115%; in the assay on MCF7 breast, 99.8%; with HCT-116 colon, 87.7%; in the assay with HCC-2998 colon, 106%; in the assay with KM12 colon, 101%.

In the case of `COC(=O)c1c(C)nc(C)c2c1C(=O)C(Br)=C(NCCCCO)C2=O`, the growth is 46.4% with SR leukemia; 75.1% with RPMI-8226 leukemia; 57.7% in the assay with OVCAR-8 ovarian; 101% in the assay with OVCAR-5 ovarian; 38.4% in the assay with OVCAR-4 ovarian; 121% in the assay with SK-OV-3 ovarian. For the same molecule, the growth in the assay on IGROV1 ovarian is 52.9%; with OVCAR-3 ovarian, 1.87% (active); in the assay with HS 578T breast, 87.7%; with NCI/ADR-RES ovarian it was 80%; in the assay on T-47D breast, 76.9%; in the assay with BT-549 breast it was 91.2%. Moreover, the growth with MDA-MB-435 melanoma was -25.3% (active); in the assay on SW-620 colon it was 67.8%; in the assay with MCF7 breast it was 37.8%; with HCT-116 colon it was 34.3%; in the assay with HCC-2998 colon, 78.7%; in the assay on KM12 colon, 61.9%.

For `CCCCC#Cc1c(I)n(C2OC(CO[Si](C)(C)C(C)(C)C)C3OC(C)(C)OC32)c(=O)[nH]c1=O` (centres undefined), the growth was -5.46% (active) in the assay on SR leukemia; -46.9% (active) with RPMI-8226 leukemia; 85.7% with OVCAR-8 ovarian; 82.5% in the assay on OVCAR-5 ovarian; 70.3% with OVCAR-4 ovarian; 98.8% in the assay with SK-OV-3 ovarian. The growth is 83.8% in the assay on IGROV1 ovarian; 42.7% in the assay with OVCAR-3 ovarian; 100% in the assay on HS 578T breast; 84.5% in the assay with NCI/ADR-RES ovarian; 12.3% in the assay on T-47D breast; 99.2% in the assay with BT-549 breast. Further, the growth with MDA-MB-435 melanoma is 82.9%; in the assay on SW-620 colon, 47.6%; with MCF7 breast it was 62.4%; in the assay on HCT-116 colon, 50.2%; in the assay on HCC-2998 colon, -19.8% (active); with KM12 colon it was 109%.
